# In PubChem BioAssay (NCI):
# Compounds without any hit were thinned out: in the full panel of roughly 83,000, 20% have a hit.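 In brief: 96-well plates, 48 h treatment, single concentration, percent growth endpoint.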 Values without a mark were called inactive. Active and inactive are the calls of the source. How the source made its calls: active means growth percent below 10; inactive means the rest.
# Columns and labels:
# Experiment in all cases: NCI-60 one-dose screen, 48 h (100 = growth as untreated, 0 = no growth, -100 = all killed)
# Details in all cases: 10 µM unless noted
# SK-MEL-2 melanoma = test system: SK-MEL-2 melanoma
# EKVX NSCLC = test system: EKVX NSCLC
# SN12C renal = test system: SN12C renal
# UO-31 renal = test system: UO-31 renal
# TK-10 renal = test system: TK-10 renal
# ACHN renal = test system: ACHN renal
# CAKI-1 renal = test system: CAKI-1 renal
# A498 renal = test system: A498 renal
# CCRF-CEM leukemia = test system: CCRF-CEM leukemia
# MOLT-4 leukemia = test system: MOLT-4 leukemia
SMILES,growth (SK-MEL-2 melanoma),growth (EKVX NSCLC),growth (SN12C renal),growth (UO-31 renal),growth (TK-10 renal),growth (ACHN renal),growth (CAKI-1 renal),growth (A498 renal),growth (CCRF-CEM leukemia),growth (MOLT-4 leukemia)
CC(=O)OC[C@]12CC[C@@H]([C@@H](C)c3nnc(-c4ccncc4)o3)[C@@H]1[C@H]1CC[C@@H]3[C@@]4(C)CC[C@H](OC(C)=O)C(C)(C)[C@@H]4CC[C@@]3(C)[C@]1(C)CC2,82.3%,69.3%,87.1%,69%,94.7%,80.8%,64.4%,97.4%,68.4%,57.2%
Cc1ccc(-c2nc(N3CCNCC3)c3oc(-c4ccc(C)cc4)nc3n2)cc1,99.2%,120%,50.9%,64.6%,-30.4% (active),50.7%,101%,94.8%,-72.2% (active),-72.6% (active)
CN(Cc1cc(Br)cc(Br)c1O)Cc1cc(Br)cc(Br)c1O,51%,54.8%,45.1%,23.4%,40.6%,31.4%,24.6%,66.5%,18.2%,21.5%
CCNC(=O)Oc1ccc(/C(=C(/C)Cc2ccc(OC)cc2)c2ccc(OCCN3CCCCC3)cc2)cc1,92.3%,79.8%,71.4%,50.5%,82.6%,94.8%,90%,90.8%,36.5%,31.4%
O=C(NC1CC(F)C1)c1cc2cccnc2n1-c1ccc(Cl)c(Cl)c1 (stereo not given),105%,98.5%,96.4%,69.7%,90.2%,95.5%,84.4%,99%,99.7%,98.9%
O=C(/C=C/c1cccc(Cl)c1Cl)Nc1ncc(Cc2ccccc2Cl)s1,44.7%,55.7%,56.9%,44.6%,84.2%,46.4%,48%,39.6%,21.5%,50.6%
COC(=O)CCC/C=C\C[C@H]1C=CC(=O)/C1=C/C[C@@H](O)C/C=C\CC(F)(F)F,-3.66% (active),47.1%,-6.2% (active),-68.9% (active),-2.5% (active),-47.7% (active),1.42% (active),109%,-9.32% (active),2.73% (active)
C/C=C(\C)C(=O)N[C@H]1C(O)C[C@]2(C)C3CC[C@@]4(C)C(CC[C@@H]4C(C)N(C)C)C3CCC2C1O (stereo not given in full),117%,66%,68.1%,-0.798% (active),109%,60.4%,80.3%,92.9%,14.6%,17%
Cc1ccccc1Nc1cc(O)c2c(=O)cc(-c3ccccc3)oc2c1,65.7%,35.5%,31.8%,42.3%,110%,34.5%,39%,31.3%,29.5%,25.8%
Cc1nn(-c2ccccc2)c(N)c1N=C1NC(=O)/C(=C/c2ccc(Br)cc2)S1,104%,87.7%,73.8%,72.1%,106%,88.5%,68%,67%,72.1%,80.8%
O=C1/C(=C/c2ccccc2F)CN(C(=O)C(Cl)Cl)C/C1=C\c1ccccc1F,-2.69% (active),-8.07% (active),-79.9% (active),-92% (active),-39.7% (active),-100% (active),-43.2% (active),-62.5% (active),1.7% (active),-10.7% (active)
N#Cc1c(Nc2ccc(N3CCOCC3)cc2)nc(SCC(=O)c2ccc(Br)cc2)nc1-c1ccccc1,94.4%,100%,104%,87.3%,96.6%,109%,99.7%,105%,125%,99.2%
c1ccc2c(c1)CCCc1nnc3nc4ccccc4n3c1-2,70.5%,37.7%,48%,29.9%,41.6%,35.1%,22%,54.8%,31.5%,31.6%
C=CCN1C(=O)c2cccc3c(N4CCOCC4)ccc(c23)C1=O,-28.1% (active),-7.17% (active),17%,-3.07% (active),-12.9% (active),18.6%,-39.5% (active),-57% (active),-7.18% (active),-21.2% (active)
CC(C)(C)n1cc(-c2ccnc(NCCNS(=O)(=O)c3ccc(O)cc3)c2)c(-c2cccc(O)c2)n1,108%,104%,98.3%,91.2%,116%,98.2%,103%,88.8%,92.7%,95.1%
C=C1C(=O)O[C@H]2[C@H]1CC/C(COC(=O)CSCSCC(=O)OC/C1=C/CC[C@@]3(C)O[C@H]3[C@H]3OC(=O)C(=C)[C@@H]3CC1)=C\CC[C@@]1(C)O[C@@H]21,59%,15.9%,5.07% (active),-0.857% (active),15.3%,7.98% (active),15.9%,83.6%,-35% (active),-15.3% (active)
O=C1Nc2ccccc2C1(c1c[nH]c2ccccc12)c1c[nH]c2ccccc12,87.7%,23.3%,1.17% (active),33.6%,-10.1% (active),1.55% (active),44%,49.3%,65%,46.7%
CN(C)CCCC1(c2ccc(F)cc2)OCc2cc(-c3cc4ccccc4s3)ccc21 (stereo not given),72.3%,46.8%,37%,21%,60.5%,14.3%,21.4%,81%,4.59% (active),-8.07% (active)
COc1cccc(/C=N/NC(=O)c2ccccc2N2CCCC2)c1O,-7.25% (active),41.7%,78.8%,30.4%,74.9%,31.1%,0.778% (active),67.1%,-14% (active),30.7%
Cc1ccc(/C=C/C(=O)c2cccc(OCCCOc3cccc(C(=O)/C=C/c4ccc(C)cc4)c3)c2)cc1,105%,80%,79.6%,64%,120%,78.6%,68.1%,86.4%,73.6%,85.1%
Cc1cc(Nc2ccc(C(=O)N3CCCC3)cc2)nc(NCCCNc2ccnc3cc(Cl)ccc23)n1,99.5%,101%,85%,86.7%,106%,99%,99.1%,95.2%,65.3%,36.9%
COc1cccc(C(=O)NNc2nc(Cl)nc(Cl)n2)c1,96.3%,98%,100%,88.4%,104%,101%,96.1%,96.6%,101%,101%
Cn1cc(-c2csc(-c3cn(CCCN4CCOCC4)c4ccccc34)n2)c2cccnc21,91.8%,86.7%,87.2%,71%,86.9%,93.7%,92%,55.2%,62%,59.7%
CCN1C(=O)N(CC)C2C1NN=c1s/c(=C\c3cnc(C)n3C)c(=O)n12 (stereo not given),39.2%,49.7%,33.4%,40.9%,51.5%,34.3%,26%,-9.65% (active),9.03% (active),35%
C#CCNC(=O)[C@]1(C)CCC[C@@]2(C)[C@H]1CC=C1C=C(C(C)C)CC[C@@H]12,95.9%,94.6%,96.7%,88.8%,99.7%,106%,87.9%,102%,110%,87.9%
CC1(C)CC(=O)c2c(nn(-c3ccc(Br)cc3)c2-c2cn(-c3ccccc3)nc2-c2cccnc2)C1,98.1%,92.5%,92.7%,65.4%,140%,93.4%,66.5%,98.5%,94.4%,81.5%
